For 28 compounds, fractional viability results are on record in the supplement of paper PMC5919970.

Structures are written as SMILES. Structures can show the parent of a compound that is named as a salt. In all, about 2,000 compounds were measured (“fractional viability relative to vehicle”: median about 0.91, lowest 2% from about 0.045 on). The sample as a whole holds a higher share of the lowest values than the screen did.

In this test the test system is TYKNU. Briefly: fractional viability relative to vehicle; TYKNU is a high-grade serous ovarian cancer line; higher = less growth inhibition. The note with it: 72 h. In outline: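 TYKNU control cells or lentiCRISPRv2 knockout derivatives were plated at 500 cells per well in duplicate into drug-stamped 384-well plates holding a ~2100-compound library at 2 or 10 μM. Culture was in RPMI 1640 with 10% FBS at 37 °C in 5% CO2, with 72 h of drug treatment. Viability was measured by Cell Titer Glo luminescence, and the averaged duplicate treatment wells were normalised to duplicate control wells at the same plate position.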

Where [1] appears, read: 2uM, genotype: DNM1L knockout (sgDNM1L #1).
Setting [2] is: 2uM, genotype: sgCTRLA1 (non-targeting control).
Where [3] appears, read: 10uM, genotype: DNM1L knockout (sgDNM1L #1).
[4] abbreviates: 10uM, genotype: sgCTRLA1 (non-targeting control).

Regarding `OCc1ccc(O[C@@H]2O[C@H](CO)[C@@H](O)[C@H](O)[C@H]2O)cc1` [Gastrodin], the fractional viability was determined as 0.926 under setting [1], 1.16 under setting [2], 0.853 under setting [3] and 1.06 under setting [4].

As to `COc1ccc(-c2nc3cc(C4=NNC(=O)CC4C)ccc3[nH]2)cc1` (configuration not stated) [Pimobendan], the fractional viability is, setting by setting: under setting [1], 1.1; under setting [2], 1.05; under setting [3], 0.55; under setting [4], 0.472.

In the case of `CN1C(C(=O)Nc2ccccn2)=C(O)c2sc(Cl)cc2S1(=O)=O` [Lornoxicam], the fractional viability was 1.04 under setting [1], 1.22 under setting [2], 0.894 under setting [3] and 0.996 under setting [4].

As to `Cc1cc(N2CCOCC2)cc2[nH]c(-c3c(NC[C@@H](O)c4cccc(Cl)c4)cc[nH]c3=O)nc12`, the fractional viability by setting is: under setting [1], 0.488; under setting [2], 0.845; under setting [3], 0.35; under setting [4], 0.472.

`C=C1C(=O)O[C@H]2[C@H]1CC/C(C)=C/CC[C@@]1(C)O[C@@H]21` [(-)-Parthenolide]: the fractional viability under setting [1] stood at 0.336, the fractional viability under setting [2] is 0.595, the fractional viability under setting [3] was determined as 0.0299 and the fractional viability under setting [4] worked out at 0.0264.

As to `C=C1C(=O)O[C@@H]2/C=C(\C)CC/C=C(\C)CC[C@@H]12` [Costunolide], the fractional viability runs as follows: under setting [1], 0.946; under setting [2], 1.05; under setting [3], 0.226; under setting [4], 0.249.

With `CN(C)CCc1c[nH]c2ccc(CS(=O)(=O)N3CCCC3)cc12` [Almotriptan Malate], the fractional viability is, setting by setting: under setting [1], 1.02; under setting [2], 1.18; under setting [3], 0.947; under setting [4], 1.02.

For `CC(C)(O)CC[C@@H](O)[C@](C)(O)[C@H]1CC[C@@]2(O)C3=CC(=O)[C@@H]4C[C@@H](O)[C@@H](O)C[C@]4(C)[C@H]3CC[C@]12C` [20-Hydroxyecdysone], the fractional viability reads like this: under setting [1], 1.04; under setting [2], 1.1; under setting [3], 0.84; under setting [4], 1.02.

Consider `COC(=O)c1ccc2c(c1)[nH]c1ncnc(NCCCN3CCCCC3)c12`, for which the fractional viability under setting [1] came to 0.884, the fractional viability under setting [2] was 1.05, the fractional viability under setting [3] turned out to be 0.929 and the fractional viability under setting [4] worked out at 0.811.

As for `COc1cc2nc(N3CCCN(C)CC3)nc(NC3CCN(Cc4ccccc4)CC3)c2cc1OC`, the fractional viability is, setting by setting: under setting [1], 0.474; under setting [2], 0.548; under setting [3], 0.0331; under setting [4], 0.0181.

In turn, `COc1cc2nc(N3CCN(C(=O)C4CCCO4)CC3)nc(N)c2cc1OC` (configuration not stated) [Terazosin HCl] yielded a fractional viability under setting [1] of 1.17, a fractional viability under setting [2] of 1.16, a fractional viability under setting [3] of 1.07 and a fractional viability under setting [4] of 0.97.

In turn, `COc1cc(OC)c(C(=O)CCCN2CCCC2)c(OC)c1` [Buflomedil HCl] registered a fractional viability under setting [1] of 0.912, a fractional viability under setting [2] of 1.1, a fractional viability under setting [3] of 0.825 and a fractional viability under setting [4] of 1.03.

Compound `COc1cc2nc(N3CCCC3)nc(NCCCCCN3CCCC3)c2cc1OC` returned a fractional viability under setting [1] of 0.426, a fractional viability under setting [2] of 0.543, a fractional viability under setting [3] of 0.0312 and a fractional viability under setting [4] of 0.0156.

With `COc1cc2c(NC3CCN(CC4CCCCC4)CC3)nc(N3CCCN(C(C)C)CC3)nc2cc1OCCCN1CCCCC1`, the fractional viability by setting is: under setting [1], 0.657; under setting [2], 0.723; under setting [3], 0.0227; under setting [4], 0.00884.

As to `COc1cc(Nc2c(C#N)cnc3cc(OCCCN4CCN(C)CC4)c(OC)cc23)c(Cl)cc1Cl` [Bosutinib (SKI-606)], the fractional viability reads like this: under setting [1], 0.41; under setting [2], 0.574; under setting [3], 0.138; under setting [4], 0.111.

As to `COc1cc2nc(N3CCN(C(=O)C4COc5ccccc5O4)CC3)nc(N)c2cc1OC` (configuration not stated) [Doxazosin Mesylate], the fractional viability was found to be 1.18 under setting [1], 1.11 under setting [2], 1.07 under setting [3] and 0.931 under setting [4].

Take `c1coc(CNc2ncnc3[nH]cnc23)c1` [Kinetin]: the fractional viability is, setting by setting: under setting [1], 1.01; under setting [2], 1.01; under setting [3], 0.361; under setting [4], 0.431.

For the compound `Cc1nn(C)c2c1C(c1ccc(C(F)(F)F)cc1)C(C#N)=C(N)O2` (configuration not stated), the fractional viability by setting is: under setting [1], 0.924; under setting [2], 1.08; under setting [3], 0.886; under setting [4], 0.86.

Regarding `OC(CN1CCN(c2cccc(Cl)c2)CC1)C(c1ccccc1)c1ccccc1` (configuration not stated), the fractional viability runs as follows: under setting [1], 0.96; under setting [2], 1.02; under setting [3], 0.831; under setting [4], 1.05.

For the compound `Cc1cc(C(O)=C2C(=O)C(=O)N(CCCN3CCOCC3)C2c2ccncc2)ccc1OCc1ccccc1` (configuration not stated), the fractional viability by setting is: under setting [1], 0.77; under setting [2], 0.984; under setting [3], 0.802; under setting [4], 0.726.

In turn, `NC(=O)C(c1ccccc1)(c1ccccc1)[C@@H]1CCN(CCc2ccc3c(c2)CCO3)C1` [Darifenacin HBr] registered a fractional viability under setting [1] of 0.951, a fractional viability under setting [2] of 1.21, a fractional viability under setting [3] of 0.794 and a fractional viability under setting [4] of 0.953.

On to `C=C[C@]1(C)C[C@@H](OC(=O)CSC(C)(C)CNC(=O)[C@H](N)C(C)C)[C@]2(C)[C@H](C)CC[C@]3(CCC(=O)[C@H]32)[C@@H](C)[C@@H]1O` [Valnemulin HCl], for which the fractional viability is, setting by setting: under setting [1], 0.403; under setting [2], 0.236; under setting [3], 0.385; under setting [4], 0.238.

`COc1ccc(C(=O)CC2(O)C(=O)Nc3c(Cl)ccc(Cl)c32)cc1` (configuration not stated): the fractional viability came out at 0.264 under setting [1], 0.243 under setting [2], 0.175 under setting [3] and 0.186 under setting [4].

Turning to `Cc1ccc(NC(=O)c2ccc(CN3CCN(C)CC3)cc2)cc1Nc1nc(-c2cccnc2)cs1` [Masitinib (AB1010)], the fractional viability by setting is: under setting [1], 1.29; under setting [2], 1.09; under setting [3], 0.779; under setting [4], 0.775.

`Cc1ccc(NC(=O)c2ccc(CN3CCN(C)CC3)cc2)cc1Nc1nccc(-c2cccnc2)n1` [Imatinib Mesylate (STI571)] displayed a fractional viability under setting [1] of 1.08, a fractional viability under setting [2] of 1.12, a fractional viability under setting [3] of 0.599 and a fractional viability under setting [4] of 0.612.

Consider `Cc1ccc(C(=O)Nc2ccc(CN3CCN(C)CC3)c(C(F)(F)F)c2)cc1C#Cc1cnc2[nH]ncc2c1`, for which the fractional viability reads like this: under setting [1], 0.214; under setting [2], 0.169; under setting [3], 0.0362; under setting [4], 0.0116.

`Cc1ccc(NC(=O)c2ccc(CN3CCN(C)CC3)cc2)cc1Nc1nccc(-c2cccnc2)n1` [Imatinib (STI571)]: the fractional viability by setting is: under setting [1], 1.18; under setting [2], 1.1; under setting [3], 0.839; under setting [4], 0.867.

As for `Cc1ccc(C(=O)Nc2ccc(CN3CCN(C)CC3)c(C(F)(F)F)c2)cc1C#Cc1cnc2cccnn12`, the fractional viability turned out to be 0.227 under setting [1], 0.185 under setting [2], 0.0344 under setting [3] and 0.0177 under setting [4].
